Among all 5,500 compounds or so, about 2,000 (36%) were called active. About 18% were inconclusive and are not listed. Cut-off read from the data, not from the text of the source: active = normalized growth mostly below about 0.91 (no sharp cut-off); inconclusive = no clear call, values can overlap the other calls; inactive = mostly above about 0.92. Some of the results follow.
Test: chemical genetic growth profiling, strain panel (AID 1159580);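 note: tested at 20 µM; growth read once vehicle control cultures reached saturation at 30 °C; 1 = growth at the plate median or of vehicle wells; lower values mean less growth of the strain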
Details: S. cerevisiae deletion strains, growth OD

Measured: normalized growth

C[C@H]1C2Cc3ccc(O)cc3[C@]1(C)CCN2CC1CC1
inactive: locus YAL040C, strain CLN3, active compounds read low 0.994 | locus YCL061C, strain MRC1 (second series), active compounds read low 1.01 | locus YDR150W, strain NUM1, active compounds read low 1 | locus YDR363W, strain ESC2, active compounds read low 1.02 | locus YER002W, strain NOP16, active compounds read low 0.988 | locus YGR078C, strain PAC10, active compounds read low 1.01 | locus YGR229C, strain SMI1, active compounds read low 1.05 | locus YNL153C, strain GIM3, active compounds read low 1.02 | locus YNL175C, strain NOP13, active compounds read low 1.02 | locus YNL197C, strain WHI3, active compounds read low 1.02 | locus YNL224C, strain SQS1, active compounds read low 1 | locus YNL322C, strain KRE1, active compounds read low 1.02 | locus YOR083W, strain WHI5 (second series), active compounds read low 1.04 | locus YPL055C, strain LGE1, active compounds read low 1.02 | locus YPL241C, strain CIN2, active compounds read low 1.01

Source: PubChem BioAssay AID1159580 (chemical genetic matrix, 2015)
